# Values joined by “and” are separate entries in the source; they are usually repeats but may differ in a detail not shown here. Equal values may be shown once. Inconclusive results are not listed. Active and inactive are the calls of the source. Unless noted, calls follow the shape of the dose curve; as a rule, active = well fitted curve in the direction sought with a large enough effect; inconclusive = small, poorly fitted or top-dose-only effect, or another doubt; inactive = no such curve, though single readings can be large; an effect the other way counts as inactive or inconclusive.
# Experiments:
# [1] = qHTS assay for small molecule activators of the p53 signaling pathway (AID 651743; active = well fitted activation curve with a large enough effect in the signal ratio, not every such curve was filed as active; the % refers to the signal ratio; also: % of control where 0% means no effect); details: HCT-116 p53RE-bla, beta-lactamase FRET ratio, 16 h; stronger effect = higher value
# How it was run: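 Reporter: beta-lactamase driven by p53 response elements, stably integrated in HCT-116 cells. Cells seeded at 4,000/well, 5 h preincubation, compound (DMSO) 16 h at 37 C; B/G FRET substrate 2 h RT; fluorescence intensity read.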
# [2] = qHTS assay for small molecule activators of the nuclear factor-kappa B (NF-kB) signaling pathway (AID 651749; active = well fitted activation curve with a large enough effect in the signal ratio; the % refers to the signal ratio; also: % of control where 0% means no effect); details: NF-kB-bla ME-180 cells, beta-lactamase FRET ratio, 16 h; stronger effect = higher value
# How it was run: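 NF-kB-bla ME-180 cells, 2,000/well; 23 nL compound or DMSO pinned; 16 hr, 37C/5% CO2; beta-lactamase FRET read-out.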
# [3] = qHTS assay for small molecule agonists of the antioxidant response element (ARE) signaling pathway (AID 651741; active = well fitted activation curve with a large enough effect in the signal ratio; the % refers to the signal ratio; also: potency is read from the fitted curve at half-maximal effect; as to activation: % of control where 0% means no effect); details: HepG2 ARE-bla reporter, beta-lactamase FRET ratio, 16 h; series mostly up to 96 µM
# How it was run: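 HepG2 ARE-bla reporter cells, 2,000/well; 5 h settle at 37 C/5% CO2; compound pin transfer (23 nL, DMSO); 16 h at 37 C; LiveBLAzer B/G FRET substrate, 2 h RT; fluorescence intensity read.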
# [4] = qHTS assay for small molecule disruptors of the mitochondrial membrane potential - 1 hr assay (AID 651754; calls by dose curve; also: nearly all actives have a fitted effect of over 35% in size; also: potency is read from the fitted curve at half-maximal effect); details: series mostly up to 92.2 µM
# How it was run: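 Read-out: dye fluorescence at 490 nm ex/535 nm em (monomers) and 540 nm ex/590 nm em (aggregates) in HepG2 cells. Compound exposure 1 hr at 37C, followed by 30 min dye loading.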
# [5] = qHTS Assay for Identification of Small Molecule Agonists for NFkB Signaling Pathway. (AID 624478); details: NFkB pathway reporter cell assay, agonist mode, cells co-stimulated with 10 pM TNF alpha; series mostly up to 46.1 µM;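 also: compounds tested together with TNF alpha at its EC50 of 10 pM; 0% is about no effect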
# Method: The TNF alpha/NFkB signaling pathway was assayed in NFkB-bla cells (Invitrogen), a ME-180 cervical carcinoma line containing a stably integrated beta-lactamase reporter gene controlled by a NFkB response element. This reporter is induced by TNF alpha at 10 pM EC50 and inhibited by the proteosome inhibitor MG-132 at approximately 100 nM IC50. The assay was screened at the EC50 of TNF alpha activation to identify activators of TNF alpha/NFkB signaling
# Cells were trypsinized, washed in assay medium (AM, OPTI MEM with 0.5% fetal bovine serum, 0.1 mM nonessential amino acids, 1 mM sodium pyruvate, 10mM HEPES pH 7.3, 100U/ml penicillin, and 100 ug/ml streptomycin) and plated at 1000 cells/5 uL/well into black clear-bottom 1536 well plates. After an overnight incubation at 37 C and 5% CO2, 23 nL of compound were delivered by a pin tool, 1 uL of TNF alpha (10 pM final concentration in AM) was added and plates were incubated at 37 C for 5 hrs. One uL of LiveBLAzerTM detector mix (Invitrogen) was added, the plates incubated at room temperature for 2 hrs, and fluorescence intensity at 460 and 530 nm emission was measured at 405 nm excitation by an Envision (Perkin Elmer).
# [6] = qHTS Assay for Identification of Small Molecule Antagonists for NFkB Signaling Pathway. (AID 624479; calls by dose curve; also: potency is read from the fitted curve at half-maximal effect); details: NFkB pathway reporter cell assay, antagonist mode; series mostly up to 38.3 µM
# [7] = Cell Proliferation Assay against the TMD8 Cell Line (AID 651645); details: TMD8 DLBCL cell line proliferation/viability; at 46.1 µM (top of the series);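 also: cells exposed to compound for 48 h before reading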
# How it was run: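 500 TMD8 cells/well, RPMI + Glutamax, no phenol red, 5% FBS; cpd added immediately; 48 h, 37C, 5% CO2; CellTiter-Glo, luminescence. Controls: DMSO = 100%, bortezomib 9.2 uM final = 0%.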
# [8] = Cell Proliferation Assay against the HBL1 Cell Line (AID 651646); details: HBL1 DLBCL cells; at 46.1 µM (top of the series);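 also: cells exposed to compound for 48 h before reading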
# How it was run: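 HBL1, 500 cells/well, RPMI no phenol red + 5% FBS; cpd pinned, 48 h 37C/5% CO2; CellTiter-Glo, 15 min RT, luminescence. % activity: DMSO = 100%, bortezomib 9.2 uM final = 0%.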
# [9] = Cell Proliferation Assay against the TMD8 Cell Line (Caspase readout at 8 hrs) (AID 651713); details: TMD8 lymphoma cells, caspase activation luminescence; series mostly up to 46.1 µM; also: potency is read from the fitted curve at half-maximal effect;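 as to caspase activation: 0% = DMSO and 100% = 9.2 µM bortezomib caspase signal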
# How it was run: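 Apoptosis readout: caspase 3/7 luminescence (Caspase-Glo), 15 min RT. Cells: TMD8, 500/well, RPMI + 5% FBS, no phenol red. Exposure 8 h, 37C. % activity vs DMSO = 0, bortezomib 9.2 uM final = 100.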
# [10] = Cell Proliferation Assay against the TMD8 Cell Line (Caspase readout at 16 hrs) (AID 651712); details: TMD8 lymphoma cells, caspase activation luminescence; series mostly up to 46.1 µM;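 also: 0% = DMSO and 100% = 9.2 µM bortezomib caspase activation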
# How it was run: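 Caspase-Glo luminescence after 16 h compound exposure of TMD8 cells, 37 °C, 5% CO2. Medium: RPMI without phenol red, 5% FBS. Normalisation: DMSO = 0%, bortezomib 9.2 uM final = 100%.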
structure (smiles),measurement,setting,value
CC1=NN(c2ccccc2)C(=O)C1,activation,[1],-1.06% (inactive) and 1.05% (inactive)
same,activation,[2],1.02% (inactive) and -0.66% (inactive)
S=P(N1CC1)(N1CC1)N1CC1,activation,[1],23.1% (inactive)
same,activation,[2],0.913% (inactive)
CC[C@H](C)C(=O)O[C@H]1C[C@@H](C)C=C2C=C[C@H](C)[C@H](CC[C@@H]3C[C@@H](O)CC(=O)O3)[C@H]21,activation,[1],-3.22% (inactive)
same,activation,[2],-1.44% (inactive)
Cc1cc(NS(=O)(=O)c2ccc(N)cc2)no1,Potency,[3],inactive
same,activation,[1],-3.47% (inactive)
O=C(N[C@H](CO)[C@H](O)c1ccc([N+](=O)[O-])cc1)C(Cl)Cl,Potency,[3],inactive
same,activation,[1],0.234% (inactive) and 2.8% (inactive)
same,activation,[2],-1.34% (inactive) and 1.06% (inactive)
same,Potency,[4],inactive
N=C(N)c1ccc(OCCCCCOc2ccc(C(=N)N)cc2)cc1,activation,[2],0.454% (inactive) and 0.519% (inactive)
Cc1ccnc2c1NC(=O)c1cccnc1N2C1CC1,Potency,[3],inactive
same,activation,[1],-7.19% (inactive)
CC(C)C[C@H](NC(=O)[C@H](CCc1ccccc1)NC(=O)CN1CCOCC1)C(=O)N[C@@H](Cc1ccccc1)C(=O)N[C@@H](CC(C)C)C(=O)[C@@]1(C)CO1,outcome,[5],inactive
same,Potency,[6],0.0033 µM (active)
same,viability (% of control),[7],3.43%
same,"viability, percent of control",[8],3.69%
OC(Cn1cncn1)(Cn1cncn1)c1ccc(F)cc1F,activation,[1],-0.436% (inactive)
same,activation,[2],-1.38% (inactive)
Cc1ncc([N+](=O)[O-])n1CCO,Potency,[3],inactive
same,activation,[1],-1.78% (inactive)
CC(=O)Oc1ccccc1C(=O)Nc1ncc([N+](=O)[O-])s1,activation,[2],-1.07% (inactive)
CCc1cc(C(N)=S)ccn1,Potency,[3],inactive
same,activation,[1],-0.635% (inactive) and 1.18% (inactive)
same,activation,[2],0.391% (inactive) and -1.64% (inactive)
same,Potency,[4],inactive
COc1ccc2cc3[n+](cc2c1OC)CCc1cc2c(cc1-3)OCO2,Potency,[3],33.5 µM (active)
same,activation,[1],9.7% (inactive)
same,Potency,[4],21.1 µM (active)
NNC(=O)c1ccncc1,Potency,[3],inactive
same,activation,[1],0.245% (inactive)
same,activation,[2],-1.16% (inactive)
same,Potency,[4],inactive
CC(=O)[C@H]1CC[C@H]2[C@@H]3CCC4=CC(=O)CC[C@]4(C)[C@H]3CC[C@]12C,activation,[1],-1.4% (inactive) and -5.04% (inactive) and -4.98% (inactive)
CNC(=O)c1cc(Oc2ccc(NC(=O)Nc3ccc(Cl)c(C(F)(F)F)c3)cc2)ccn1,outcome,[5],inactive
same,Potency,[6],9.43 µM (active)
same,viability (% of control),[7],-0.0117%
same,"viability, percent of control",[8],1.39%
NC(N)=NC(N)=NCCc1ccccc1,Potency,[3],37.6 µM (active)
same,activation,[1],7.9% (inactive) and 8.21% (inactive)
same,activation,[2],0.778% (inactive) and 0.59% (inactive)
NC1(c2ccc(-c3nc4ccn5c(=O)[nH]nc5c4cc3-c3ccccc3)cc2)CCC1,outcome,[5],inactive
same,viability (% of control),[7],-0.504%
same,"viability, percent of control",[8],1.05%
same,Potency,[9],26.4 µM (active)
CN(C)c1ccc(C(=C2C=CC(=[N+](C)C)C=C2)c2ccc(N(C)C)cc2)cc1,Potency,[4],0.668 µM (active)
N[C@@H](Cc1ccc(O)c(O)c1)C(=O)O,activation,[2],0.678% (inactive)
COc1cc2nc(N3CCCN(C)CC3)nc(NC3CCN(Cc4ccccc4)CC3)c2cc1OC,outcome,[5],inactive
same,Potency,[6],23.7 µM (active)
same,viability (% of control),[7],3.15%
same,"viability, percent of control",[8],3.52%
same,Potency,[9],26.4 µM (active)
Cc1noc(NS(=O)(=O)c2ccc(N)cc2)c1C,Potency,[3],inactive
same,activation,[1],-3.81% (inactive) and -3.88% (inactive)
same,activation,[2],-1.4% (inactive) and -1.01% (inactive)
CCN(CC)CCn1c(=O)c(Cc2ccc(OC)cc2)nc2ccccc21,outcome,[5],inactive
same,Potency,[6],inactive
same,viability (% of control),[7],89.1%
same,"viability, percent of control",[8],99.1%
same,outcome,[10],inactive
same,Potency,[9],inactive
C[C@]12C=CC(=O)C=C1CC[C@@H]1[C@@H]2C(=O)C[C@@]2(C)[C@H]1CC[C@]2(O)C(=O)CO,activation,[2],1.39% (inactive)
same,Potency,[4],inactive
COc1cc2c(Nc3ccc(Br)cc3F)ncnc2cc1OCC1CCN(C)CC1,outcome,[5],inactive
same,viability (% of control),[7],8.14%
same,"viability, percent of control",[8],4.03%
same,outcome,[10],inactive
Cc1nnc(NS(=O)(=O)c2ccc(N)cc2)s1,Potency,[3],inactive
same,activation,[1],-1.27% (inactive)
Cc1c(-c2ccc(O)cc2)n(Cc2ccc(OCCN3CCCCCC3)cc2)c2ccc(O)cc12,outcome,[5],inactive
same,Potency,[6],inactive
O=C(O)c1cc(=O)[nH]c(=O)[nH]1,Potency,[3],inactive
same,activation,[1],-1.01% (inactive)
COc1cc([C@@H]2c3cc4c(cc3[C@H](O)[C@H]3COC(=O)[C@H]23)OCO4)cc(OC)c1OC,outcome,[5],inactive
same,Potency,[6],inactive
same,viability (% of control),[7],0.77%
same,"viability, percent of control",[8],23.7%

# Reference: PubChem BioAssay (NCATS)
